A selection: hits, their analogues and other compounds. The true share with any hit is near 1.3%.
Rce1 inh = yeast Rce1p protease inhibitors, primary screen, biochemical, fluorescence, cell-free homogeneous | CAAX prenyl protease 2 (Saccharomyces cerevisiae (strain ATCC 204508 / S288c)), Q03530 | yeast membranes, quenched prenylated peptide cleavage fluorescence | calls only | actives 0.27% (n = 290,000) | AID 2563, 2010;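 active = fall in fluorescence gain of 50% or more versus controls, with final raw signal at or below 3038400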
Target sequence (Q03530 whole entry, looked up): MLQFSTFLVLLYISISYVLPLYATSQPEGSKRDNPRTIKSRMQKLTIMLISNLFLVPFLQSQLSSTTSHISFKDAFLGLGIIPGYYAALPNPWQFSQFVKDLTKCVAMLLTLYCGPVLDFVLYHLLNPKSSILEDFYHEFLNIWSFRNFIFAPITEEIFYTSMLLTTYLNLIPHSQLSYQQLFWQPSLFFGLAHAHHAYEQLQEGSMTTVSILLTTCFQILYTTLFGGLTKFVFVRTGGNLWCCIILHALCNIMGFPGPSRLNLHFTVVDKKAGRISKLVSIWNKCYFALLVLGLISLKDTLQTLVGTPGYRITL
PGC1a acetyl inh = inhibitors of PGC1a acetylation signal, primary screen, cell-based, U2OS, AlphaScreen, inhibitor mode. AID 651687, 2012. AlphaScreen anti-acetyl-lysine; with virally co-expressed GCN5 acetyltransferase. inhibition, % at 15.6 µM. actives 0.17% (n = 350,000);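 active = every replicate shows inhibition of at least 40%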
Statin myotox sup = suppressors of statin myotoxicity in C2C12 myotubes, primary screen, cell-based, single point, plate reader; rescue of ATP level, % at 7.49 µM; AID 602340, 2012; actives 0.78% (n = 330,000); C2C12 myotubes + simvastatin, ATP luminescence, 48 h; scaled: DMSO 0, geranylgeraniol control 100;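 active = mean ATP rescue above about 67%, or every replicate alone reaching that limit, limit read from the data, passing the limit was not always enough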;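 note: myotubes were challenged with 10 µM simvastatin during compound exposure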
AI-2 QS mod = Vibrio harveyi AI-2 quorum sensing modulators, primary screen, JMH597 strain, luminescence/OD600 ratio | Vibrio harveyi JMH597 AI-2 luminescence/OD600 ratio, 9 h; stronger effect = lower value; strain lacks LuxN and CqsS sensors; 0 = neutral-control median | activity change, % at 7.5 µM | actives 0.4% (n = 300,000) | AID 2094, 2009; in the data active = activity change below about -75%, passing the limit was not always enough;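 note: luminescence divided by OD600 gain over 9 h not by final OD600 alone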
HIF act = HIF pathway transcriptional activators, primary screen, cell-based, U2OS HRE-luciferase, luminescence | U2OS HRE-luciferase reporter; normalized: DMSO 0%, desferrioxamine 100% | activation, % at 7.5 µM (by protocol) | actives 0.32% (n = 300,000);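 active = mean activation of at least 10% of the iron chelator positive control signal, with at least half of replicates also reaching 10%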
Large screens that a line does not name were inactive.

CCCNS(=O)(=O)c1ccc(OCC(=O)OC)cc1	Statin myotox sup 130.5
CN1C(=O)c2cc(NC(=O)c3ccc(C(F)(F)F)cc3)ccc2OC[C@@H]2O[C@@H](CC(=O)NC3Cc4ccccc4C3)CC[C@H]21	none (no result: Rce1 inh, AI-2 QS mod, HIF act)
Cc1ccc(C2(COC(=O)C(C)C)CO2)c(OC(=O)C(C)C)c1 (configuration not stated)	Rce1 inh active
S=C(c1ccc(-c2ccc(Cl)c(Cl)c2)o1)N1CCOCC1	none (no result: HIF act)
Cc1nc(CSc2ccc(Cl)cc2)cc(N2CC(C)OC(C)C2)n1 (configuration not stated)	Statin myotox sup 107.3
Cc1ccccc1OC(C)C(=O)N1CCC(Cc2ccccc2)CC1 (configuration not stated)	Rce1 inh active (no result: PGC1a acetyl inh)
O=C(C1CC1)N1CCC(C(O)(c2ccccc2)c2ccccc2)CC1	Statin myotox sup 85.2
O=C(N/N=C\c1ccc([N+](=O)[O-])s1)C1COc2ccccc2O1 (configuration not stated)	AI-2 QS mod -86 (no result: PGC1a acetyl inh, Statin myotox sup)
O=C(C[C@H]1CC[C@H]2[C@@H](COC[C@H](O)CN2C(=O)c2ccccc2)O1)N1CCOCC1	none (no result: Rce1 inh, AI-2 QS mod, HIF act)
CCNc1nc(Cl)nc(NNC(=O)C(C)Oc2ccccc2)n1 (configuration not stated)	HIF act 236 (no result: Statin myotox sup)
CCCN1CCN(C(=O)Nc2ccc(C(=O)OCC)cc2)CC1	Statin myotox sup 108.9
O=C(N/N=C\c1c(O)ccc2ccccc12)c1ccc(O)cc1	HIF act 34
Cc1ccccc1SC1CCN(C(=O)C2CCC(=O)N(C3CC3)C2)CC1 (configuration not stated)	none
C[C@@H]1CCCCO[C@H](CN(C)Cc2ccc(C(F)(F)F)cc2)[C@@H](C)CN([C@@H](C)CO)C(=O)c2cc(NS(=O)(=O)c3ccc(F)cc3)ccc2O1	none (no result: Rce1 inh, Statin myotox sup, AI-2 QS mod, HIF act)
C[C@H]1CN([C@@H](C)CO)C(=O)Cc2cc(NC(=O)Nc3ccccc3)ccc2O[C@@H]1CN(C)S(=O)(=O)c1ccc(F)cc1	none (no result: Rce1 inh, AI-2 QS mod, HIF act)
CCN(C(C)=O)c1cccc2ccccc12	Statin myotox sup 147
O=C(C[C@H]1C[C@@H]2c3cc(NC(=O)C4CCC4)ccc3O[C@@H]2[C@@H](CO)O1)NCCc1ccccc1	none (no result: Rce1 inh, AI-2 QS mod, HIF act)
CCCn1c(/N=C/c2ccccc2O)nc2ccccc21	none (no result: Rce1 inh)
CC(C)(C)Cc1nnc(NC(=O)CN2C(=O)c3ccccc3C2=O)s1	none
O=C(O)CSC1CC(=O)N(c2cccc(Cl)c2)C1=O (configuration not stated)	none
Oc1ccccc1/C=N/Nc1ncc(Br)cn1	Statin myotox sup inconclusive, HIF act 33.5
Cc1ccc2nc(-c3ccccc3)cn2c1	Rce1 inh active
COCCCNC(=O)c1cc2c(-c3cccc(OC)c3)nn(C)c2s1	Rce1 inh active (no result: PGC1a acetyl inh)
COC(=O)[C@H](CCSC)NC(=O)c1cccnc1SC	HIF act 633.4 (no result: PGC1a acetyl inh, Statin myotox sup)
COc1cc2c(cc1OC)CN(C(=O)c1ccc(-c3ccccc3)cc1)CC2	none
c1ccc(CNc2c3ccccc3nc3ccccc23)cc1	HIF act 20 (no result: PGC1a acetyl inh)
O=C1c2ccccc2C(=O)N1CCC1=CCCCC1	Statin myotox sup 122
COc1ccc2c3c(n(C)c2c1)[C@@H](CO)N(C(=O)CC1CC1)CC31CCN(C(=O)C2CCC2)CC1	none (no result: Rce1 inh, Statin myotox sup, AI-2 QS mod, HIF act)
O=C(N/N=C\c1ccc(-c2ccccc2[N+](=O)[O-])o1)C1COc2ccccc2O1 (configuration not stated)	none (no result: Statin myotox sup)
COCC#Cc1ccc2c(c1)O[C@@H](CN(C)CC1CCOCC1)[C@H](C)CN([C@@H](C)CO)S2(=O)=O	none (no result: Rce1 inh, AI-2 QS mod, HIF act)
CCOC(=O)C(=CNCC(=O)OC)C(=O)OCC	Statin myotox sup 107
COc1ccc(COC[C@]23Oc4ccccc4[C@H]([C@H]2COC(=O)c2ccc([N+](=O)[O-])cc2)N(C(=O)CC(C)=O)C(=O)N3C)cc1	none (no result: Rce1 inh, Statin myotox sup, AI-2 QS mod, HIF act)
Cc1cc(Br)c(OCc2ccc(C(=O)N/N=C/c3ccc[nH]3)cc2)c(Br)c1	PGC1a acetyl inh 87 (no result: Rce1 inh, AI-2 QS mod, HIF act)
C[C@@H]1CN([C@H](C)CO)C(=O)c2cc(-c3cccnc3)cnc2O[C@@H]1CN(C)C(=O)NC1CCCC1	none (no result: Rce1 inh, AI-2 QS mod, HIF act)
CCOCCc1nnc(NC(=O)CCc2ccccc2)s1	none (no result: PGC1a acetyl inh, Statin myotox sup)
COc1cccc(NC(=S)N(CCCN2CCOCC2)Cc2cn(C)c3ccccc23)c1	HIF act 351 (no result: PGC1a acetyl inh, Statin myotox sup)

High-throughput results deposited in PubChem BioAssay by Broad Institute.
